Reference: the supplement of paper PMC6555819

How the values were obtained:
Experiment in all cases: PBM binding z-score (relative to random genomic background probes); higher = stronger binding; sequences stand for … in GC…GCGATTGACAGCGTAGAATGAAGG
[1] = test system: PPARg:RXRa DBDmut IVT, anti-RXR (DBD mutation: RXRa K156A/R161A, NR concentration 270 nM, RXRa partner concentration 90 nM)
Summary of the method: (§1)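 Probes were double-stranded and carried 34-nt variable regions with direct-repeat seeds, single-nucleotide variants, half-site ablations and random human genomic background sequences, printed on custom Agilent 4×180K protein-binding microarrays. Arrays were incubated 1 h with ligand-free nuclear receptor dimers in PBS pH 7.4, 2% milk, 0.02% Triton X-100, 1 mM DTT, 0.2 mg/mL BSA and 0.4 mg/ml salmon testes DNA. Antibodies against each partner (one per run) detected binding, and scanned fluorescence was regression-normalized. Binding z-scores use the random background probes as reference.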

[2] = test system: PPARg:RXRa IVT, anti-PPARg (NR concentration 270 nM, RXRa partner concentration 90 nM)
Summary of the method: as §1

[3] = test system: PPARg DBDmut:RXRa IVT, anti-PPARg (DBD mutation: PPARg1 K132A/R137A, NR concentration 270 nM, RXRa partner concentration 90 nM)
Summary of the method: as §1

[4] = test system: PPARg DBDmut IVT, anti-PPARg (DBD mutation: PPARg1 K132A/R137A, NR concentration 270 nM)
Summary of the method: as §1

[5] = test system: PPARg homodimer (NR concentration 180 nM)
Summary of the method: as §1

[6] = test system: PXR:RXRa (NR concentration 270 nM, RXRa partner concentration 90 nM)
Summary of the method: as §1

[7] = test system: PXR homodimer (NR concentration 270 nM)
Summary of the method: as §1

[8] = test system: RARa:RXR (NR concentration 270 nM, RXRa partner concentration 90 nM)
Summary of the method: as §1

[9] = test system: RARa homodimer (NR concentration 270 nM)
Summary of the method: as §1

[10] = test system: RARb:RXRa (NR concentration 270 nM, RXRa partner concentration 90 nM)
Summary of the method: as §1

Row | Sequence | PBM binding z-score [1] | PBM binding z-score [2] | PBM binding z-score [3] | PBM binding z-score [4] | PBM binding z-score [5] | PBM binding z-score [6] | PBM binding z-score [7] | PBM binding z-score [8] | PBM binding z-score [9] | PBM binding z-score [10]
1 | CCTAGCTGGTCAGGAGGTCACACACCGGATATGA | 0.695 | 2.85 | 0.353 | 0.266 | 3.15 | 4.2 | 0.691 | 4.65 | 0.568 | 3.67
2 | CTACCAAGGTGAACAAGATCGTTGATTACTATTC | 2.44 | 2.36 | 0.247 | 0.79 | 0.484 | 0.24 | -0.209 | 0.949 | 0.706 | 1.48
3 | ACAATGAGGTTATACGTAGATCAGGGAAGAAAGT | 2.72 | 1.93 | 1.33 | 1.68 | 0.816 | 1.19 | 0.655 | 1.82 | 0.312 | 1.69
4 | TCTGCTAGGTCAACCATGGTCAGCTAATCTGCTA | 4.75 | 4.6 | -0.545 | -0.0168 | 1.65 | 2.47 | -0.872 | 2.3 | -0.434 | 4.21
5 | TCAGATAGGTAAATGCTAGGTGAAAGTCCGATCT | 2.06 | 0.684 | 0.761 | 0.0198 | 0.547 | 0.13 | -0.341 | 0.568 | -0.137 | 0.156
6 | CCTACTGGGCCAAAGGTCATTGAGTCCAATGCTC | 5.06 | 6.83 | 0.176 | -0.111 | 2.47 | 6.16 | 12.7 | 5.99 | 1.14 | 4.71
7 | CCTACTGAGCCATCAGGTCATTGATATCAACGTT | 1.16 | 1.31 | 0.489 | -0.632 | 2.1 | 2.1 | 1.55 | 2.21 | 1.53 | 1.81
8 | GCTGCGAGGTCAGGTTGGTCAGCTAACGGGTACG | 1.82 | 2.38 | -0.42 | -0.641 | 2.28 | 3.29 | 0.452 | 3.39 | 0.367 | 4.51
9 | TCTAGCAGGCGAGAGGGTCACTCAAGAGGTACGG | 0.656 | -0.139 | -0.781 | -0.425 | 0.125 | 1.47 | -0.472 | 2.24 | -0.11 | 1.81
10 | CGAATTAGGTCATCCAGGACAGTGAATACATTGA | 8.48 | 8.35 | 3.83 | 2.81 | 2.25 | 2.36 | 1.3 | 2.86 | 1.08 | 4.14
11 | CCTATTAGTTGACCATAAGGGCAACCGTAGCTCG | 0.583 | 0.704 | 0.408 | 0.82 | 1.76 | 0.746 | 0.617 | 0.869 | 1.7 | 1.66
12 | GGAACGAGGGCAAAGTTGCTAGCATCTGTCGACG | 3.98 | 3.83 | 0.283 | 0.105 | 0.354 | 0.708 | -0.31 | 0.566 | -1.12 | 2.38
13 | CGAACGAGGGCATGAGTTGATAGGAAATGCCGAT | 2.5 | 1.68 | -1.02 | -0.376 | 0.547 | 0.35 | 0.349 | 0.4 | -0.46 | 1.88
14 | ATCGAAAGGACGACGAGGTGAGTATACACCGTTT | -0.481 | 0.315 | 0.774 | 0.683 | -0.198 | -0.109 | -0.293 | 0.0451 | 0.198 | 1.1
15 | ACTATTAGTTGAGACGAGTGCAACCGATAGGTTG | 0.000618 | 0.0242 | 0.728 | 0.584 | 0.204 | 1.96 | 0.737 | 0.0877 | -0.0239 | 0.0996
16 | ATATGTAGGTTAAGGGTCATTTAGGTTGGTTCGC | 7.27 | 7.94 | 3.6 | 3.31 | 3.63 | 5.37 | 2.03 | 5.61 | 2.42 | 3.61
17 | GTACCAAGGTGAATCGGTCGTTGATGAGTAGGCG | 1.93 | 2.44 | -0.354 | -0.848 | -0.00106 | -0.262 | -0.354 | 0.293 | -0.11 | 1.67
18 | TGTCATAGTTCAAAGGTAACGTAAGTATCCACAC | -0.243 | 3.05 | 1.21 | 1.83 | 1.56 | 3.52 | 1.08 | 4.52 | 1.31 | 3.46
19 | CCGACTGGGGCATAAGGTTACCCTAAGCCAGCCC | 2.4 | 2.69 | -0.367 | -1.53 | -0.0921 | 0.213 | -0.708 | 1.1 | -0.511 | 1.26
20 | CGTCCAAGGTCAATGCTAGGTCAGTCAAAGCATT | 3.29 | 3.92 | 0.558 | -0.362 | 4.74 | 4.84 | 1.29 | 5.75 | 1.17 | 5.36
21 | CCTGCTAGGTCAGTGGTCAGCTAAAGCAGCTCGC | 3.16 | 2.76 | -1.08 | -1.65 | 0.944 | -0.0429 | -0.667 | 0.509 | -0.82 | 3.42
22 | ACTATTAGTTGACTTAGGTCAACCGATACGACGC | 0.95 | 1.72 | 1.38 | 1.44 | 2.81 | 2.2 | 1.29 | 2.59 | 1.55 | 2.73
23 | ATATGTAGGTTATCGGGTCATTTAGTTTGCGCAT | 7.62 | 7.25 | 1.55 | 1.71 | 3.3 | 3.33 | 4.87 | 3.6 | 1.47 | 2.56
